Test [1] in a line: qHTS Assay for Lipid Storage Modulators (AID 1519; calls by dose curve; for activity change, negative = inhibition: % is set by controls: 0 for no effect and ±100 for the full control effect). Conditions: Drosophila S3 cells, BODIPY lipid droplet/cell ratio, laser cytometry, cells loaded with oleic acid. The essentials:
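Cells seeded at 5,000 per well were treated with compounds over a concentration series and loaded with oleic acid (400 uM, as added). Lipid droplet fluorescence (488 nm excitation, 500-530 nm channel) was read by laser-scanning cytometry and normalized to 20 uM Triacsin C.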
On the technique in general: Quantitative high-throughput screening tests each substance at several concentrations.

For test [2], the target named is Alpha-galactosidase A (Homo sapiens) (UniProt P06280). The test is described as follows: Counterscreen for Glucocerebrosidase Inhibitors: qHTS Assay for Human alpha-Galactosidase at pH 4.5 (AID 992). Note: 0% is about no effect. To be noted: purified enzyme, fluorogenic substrate; series mostly up to 76.9 µM. The essentials:
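Concentration-response curves (0.7 nM to 77 uM final) were modeled with the Hill equation to give AC50. Reactions: 2 nM enzyme, 80 uM fluorogenic alpha-galactoside, pH 4.5 citric acid buffer, 20 min, room temperature.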
Background: A counterscreen serves to expose hits that act by an unwanted route or on another target.

Test [3] addresses alpha-glucosidase (Oryza sativa, rice) (UniProt Q653V4). The experiment in a line: Counterscreen for Glucocerebrosidase Inhibitors: qHTS Assay for Rice alpha-Glucosidase at pH 5.0 (AID 997).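 Note: 0% = full activity with enzyme and -100% = basal without enzyme.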 To be noted: rice alpha-glucosidase enzyme activity; series mostly up to 76.9 µM. The essentials: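 Rice alpha-glucosidase (4 nM final) with 400 uM 4-methylumbelliferyl-alpha-D-glucopyranoside in citrate buffer pH 5.0, 20 min at room temperature, stopped at pH 10; fluorescence 365/440 nm, compounds 0.7 nM–77 uM, AC50 from Hill fits.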

The nature of test [4]: Validation of Assay for Modulators of Lamin A Splicing (AID 1459; active = well fitted curve in the direction sought with a large enough effect in the signal ratio; the % refers to the signal ratio;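 note: cells exposed to compound for two days before reading; 0% is about no effect; ratio rise marks activators and ratio drop marks inhibitors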). Conditions: Lamin A splicing dual RFP/GFP fluorescence reporter; series mostly up to 9.22 µM. The essentials: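 Splicing correction read as GFP (500-530 nm) over DsRed2 (575-640 nm) object intensity after 48 h compound exposure of reporter HeLa S3 clones (600 cells/well, 2% FBS medium); ancitabine and cycloheximide titrations, 0.5% DMSO as vehicle.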

Test [5] in a line: Counterscreen for APE1 Inhibitors: Fluorescent Dye Displacement Validation Assay (AID 1707).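 Note: plate controls were ThO with dsDNA and no compound for no effect and ThO without dsDNA for full effect.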 Conditions: fluorescent dye displacement from DNA; series mostly up to 57.1 µM. The essentials: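 Assay buffer: Tris-HCl pH7.5 with 50mM NaCl, 2 mM MgCl2, 0.01% Tween-20. Dye 250 nM, duplex 50 nM final. Readout: decrease in ThO endpoint fluorescence, 480 nm excitation, 540 nm emission.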

For test [6], the target named is Endonuclease 4 (Escherichia coli (strain K12)) (UniProt P0A6C1). The experiment in a line: Counterscreen for APE1 Inhibitors: qHTS Validation Assay for Inhibitors of Endonuclease IV (AID 1708). Note: % is set by controls: 0 for no effect and ±100 for the full control effect. Conditions: E. coli endonuclease IV, DNA cleavage fluorescence; series mostly up to 57.1 µM. Summed up: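 qHTS concentration-response format; LOPAC1280 tested under APE1-screen conditions. 2 nM enzyme, 15 min compound preincubation at RT, then 50 nM TAMRA/BHQ-2 abasic substrate; kinetic fluorescence read, three reads at 60 s intervals.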

Test [7] concerns the target DNA repair nuclease/redox regulator APEX1 (Homo sapiens) (UniProt P27695). The experiment in a line: qHTS Validation Assay for Inhibitors of the Human Apurinic/apyrimidinic Endonuclease 1 (APE1) (AID 1705;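 note: TAMRA fluorescence gain over two minutes as APE1 cuts a quenched THF abasic duplex; % is set by controls: 0 for no effect and ±100 for the full control effect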). To be noted: purified APE1 endonuclease activity, fluorescence, titration; series mostly up to 57.1 µM. The essentials: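 Activity read as rising fluorescence (598 nm emission, 525 nm excitation) from incision of a TAMRA/BHQ-2 duplex carrying a THF abasic site (50 nM). Compound and enzyme sat 15 min at RT before substrate start; signal change between first and third 60-s reads.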

[8] abbreviates: measured here: cell count channel max response.
[9] abbreviates: measured here: lipid channel max response.

Where “and” joins values, the source holds several entries; their conditions need not be identical. Equal values may be shown once. Records with an inconclusive call do not appear. Calls of active or inactive are those of the source. Unless noted, calls come from the whole dose curve; as a rule, active = well fitted curve in the direction sought with a large enough effect; inconclusive = small, poorly fitted or top-dose-only effect, or another doubt; inactive = no such curve, though single readings can be large; an effect the other way counts as inactive or inconclusive.

Chain of DNA repair nuclease/redox regulator APEX1 (Homo sapiens) (P27695 whole entry, looked up): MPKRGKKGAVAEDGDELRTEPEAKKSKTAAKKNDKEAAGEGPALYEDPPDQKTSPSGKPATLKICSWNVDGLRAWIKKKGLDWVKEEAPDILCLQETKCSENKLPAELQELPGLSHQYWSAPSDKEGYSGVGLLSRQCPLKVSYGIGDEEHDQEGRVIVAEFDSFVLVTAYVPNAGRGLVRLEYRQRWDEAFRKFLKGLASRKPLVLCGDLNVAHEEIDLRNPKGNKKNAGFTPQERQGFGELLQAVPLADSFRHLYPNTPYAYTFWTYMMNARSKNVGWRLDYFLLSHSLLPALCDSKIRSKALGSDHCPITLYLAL
Chain of Alpha-galactosidase A (Homo sapiens) (P06280 whole entry, looked up): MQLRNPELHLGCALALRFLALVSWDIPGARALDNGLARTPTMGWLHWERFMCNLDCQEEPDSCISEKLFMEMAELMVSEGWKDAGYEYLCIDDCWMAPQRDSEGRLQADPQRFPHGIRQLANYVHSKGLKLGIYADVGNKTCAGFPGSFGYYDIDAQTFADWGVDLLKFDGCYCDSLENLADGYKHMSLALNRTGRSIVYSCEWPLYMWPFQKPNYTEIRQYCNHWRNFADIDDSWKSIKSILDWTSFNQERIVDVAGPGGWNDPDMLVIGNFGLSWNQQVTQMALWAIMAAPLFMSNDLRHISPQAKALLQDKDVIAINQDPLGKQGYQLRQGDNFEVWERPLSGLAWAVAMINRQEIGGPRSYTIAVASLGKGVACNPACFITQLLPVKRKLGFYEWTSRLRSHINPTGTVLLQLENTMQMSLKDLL

As for `CC(C)(Oc1ccc(Cl)cc1)C(=O)O`, the activity change, negative = inhibition in test [1] (at 25.7 µM (top of the series)) is -1.74% (inactive). For the same molecule, the max response is 1.11% in test [1] (setting [8]) and -1.85% in test [1] (setting [9]).
With `Cc1ccc(C(=O)C(C)CN2CCCCC2)cc1` (stereo not given), the activity change, negative = inhibition in test [1] (at 57.5 µM (top of the series)) is 1.11% (inactive). Further, the figures for the max response in test [1] (setting [8]) and in test [1] (setting [9]) were 7.21% and 11.2%, respectively.
Take `NCCCC[C@H](N[C@@H](CCc1ccccc1)C(=O)O)C(=O)N1CCC[C@H]1C(=O)O`: the activity change, negative = inhibition in test [1] (at 25.7 µM (top of the series)) was 0.781% (inactive). For the same molecule, the results for the max response in test [1] (setting [8]) and in test [1] (setting [9]) were 1.7% and 0.636%, respectively.
`CC(C)COC(=O)OCN1C(=O)CN(CCN2CC(=O)N(COC(=O)OCC(C)C)C(=O)C2)CC1=O`: the outcome in test [2], in test [3], in test [4], in test [5] and in test [6] was inactive. In addition, the activity change, negative = inhibition in test [1] (at 57.5 µM (top of the series)) is 1.23% (inactive). Also, the max response is 3.57% in test [1] (setting [8]) and 4.19% in test [1] (setting [9]).
Regarding `CCCCCCCCCCCCCCCCOP(=O)([O-])OCC[N+](C)(C)C`, in test [1] (at 57.5 µM (top of the series)), the activity change, negative = inhibition was 6.36% (inactive). For the same molecule, the max response came out at 14.5% in test [1] (setting [8]) and 23.7% in test [1] (setting [9]).
Take `CC(=O)c1ccc2c(c1)N(CCCN1CCC(CCO)CC1)c1ccccc1S2`: the activity change, negative = inhibition in test [1] (at 25.7 µM (top of the series)) is -1.72% (inactive). Further, the max response in test [1] (setting [8]) is -5%; in test [1] (setting [9]) it was -2.93%.
As to `CCN1CCC[C@H]1CNC(=O)c1c(OC)ccc(Br)c1OC`, the activity change, negative = inhibition in test [1] (at 25.7 µM (top of the series)) is -6.61% (inactive). Also, the max response in test [1] (setting [8]) was -13.5%; in test [1] (setting [9]) it was -15.4%.
With `N[C@@H](Cc1cnc[nH]1)C(=O)O`, the molecule was called inactive in test [2], in test [3], in test [4], in test [5] and in test [6]. For the same molecule, the activity change, negative = inhibition in test [1] (at 57.5 µM (top of the series)) was 2.39% (inactive). The max response in test [1] (setting [8]) is -24.8%; in test [1] (setting [9]) it was -24.4%. Moreover, the Potency result in test [7] is “inactive”.
Consider `CCCn1c(=O)[nH]c(=O)c2[nH]cnc21`, for which the result in test [2], in test [3], in test [4], in test [5] and in test [6] was inactive. For the same molecule, the activity change, negative = inhibition in test [1] (at 57.5 µM (top of the series)) is -0.904% (inactive). Also, the max response turned out to be 29.5% in test [1] (setting [8]) and 25.8% in test [1] (setting [9]). Further, the Potency entry in test [7] is “inactive”.
In the case of `CC(=O)Nc1c(I)cc(I)c(C(=O)O)c1I`, in test [1] (at 57.5 µM (top of the series)), the activity change, negative = inhibition is 5.69% (inactive). Also, the figures for the max response in test [1] (setting [8]) and in test [1] (setting [9]) were 5.35% and 12.7%, respectively.
As to `CC1(C)CCC(NC(=O)[C@@H](N)CCC(=O)O)CC1`, the result in test [4], in test [5] and in test [6] was inactive. For the same molecule, in test [7], the Potency entry is “inactive”.
Consider `CCC(NC(C)C)C(O)c1ccc(O)c(O)c1` (stereo not given), for which the result in test [4], in test [5] and in test [6] was inactive. The activity change, negative = inhibition in test [1] (at 57.5 µM (top of the series)) was 1.71% (inactive). In addition, the max response was found to be 7.27% in test [1] (setting [8]) and 6.31% in test [1] (setting [9]). For the same molecule, the Potency entry in test [7] was “inactive”.
As for `CC(C)(C(=O)c1cccnc1)c1cccnc1`, the activity change, negative = inhibition in test [1] (at 25.7 µM (top of the series)) is -6.04% (inactive). Moreover, the max response in test [1] (setting [8]) is -12.6%; in test [1] (setting [9]) it was -17.9%.
Taken in the same sequence, the figures for `CC(C)N=C(N)/N=C(\N)Nc1ccc(Cl)cc1` were -2.29% (inactive), -10.3% and -11.8%.
As to `C1CCc2nnnn2CC1`, the outcome in test [2], in test [3], in test [4], in test [5] and in test [6] was inactive. Also, the values for the activity change, negative = inhibition in test [1] (at 25.7 µM (top of the series)) and in test [1] (at 57.5 µM (top of the series)) were 0.501% (inactive) and 0.8% (inactive), respectively. Besides, the max response in test [1] (setting [8]) is 12.5% and 9.15%; in test [1] (setting [9]), 18% and 12.4%. For the same molecule, the Potency result in test [7] is “inactive”.
Take `Cc1cccc(C)c1NC(=O)CN1CCN(CCCC(c2ccc(F)cc2)c2ccc(F)cc2)CC1`: the activity change, negative = inhibition in test [1] (at 25.7 µM (top of the series)) was -4.87% (inactive). In addition, the max response in test [1] (setting [8]) was -22.3%; in test [1] (setting [9]), -28.7%.
As for `CN=C(NC#N)NCCSCc1csc(N=C(N)N)n1`, in test [1] (at 57.5 µM (top of the series)), the activity change, negative = inhibition was 3.24% (inactive). The max response in test [1] (setting [8]) was -6.42%; in test [1] (setting [9]), -3.26%.
Taken in the same sequence, the figures for `COc1ccc(OC)c(C(O)CNC(=O)CN)c1` (stereo not given) were 8.05% (inactive), 10.1% and 23.2%.
On the same counts, the results for `CCN(CCCCOC(=O)c1ccc(OC)c(OC)c1)C(C)Cc1ccc(OC)cc1` (stereo not given) are 3.28% (inactive), 17.5% and 26.2%.
On to `O=C(O)c1cc2cc(Cc3cccnc3)ccc2o1`, for which the call in test [2], in test [3], in test [4], in test [5] and in test [6] was inactive. Moreover, in test [1] (at 57.5 µM (top of the series)), the activity change, negative = inhibition is 4.53% (inactive). In addition, the values for the max response in test [1] (setting [8]) and in test [1] (setting [9]) were 9.59% and 18.2%, respectively. Moreover, in test [7], the Potency result is “inactive”.
For `COc1c2occc2c(OC)c2c(=O)cc(C)oc12`, the activity change, negative = inhibition in test [1] (at 25.7 µM (top of the series)) was 2.26% (inactive). Besides, the max response in test [1] (setting [8]) was 3.81%; in test [1] (setting [9]), 5.65%.
For the molecule `COC(=O)[C@H]1[C@H]2C[C@H]3c4[nH]c5ccccc5c4CCN3C[C@H]2CC[C@@H]1O`, the result in test [4], in test [5] and in test [6] was inactive. Also, the Potency entry in test [7] is “inactive”.
In the case of `CC(O)(P(=O)(O)O)P(=O)(O)O`, the activity change, negative = inhibition in test [1] (at 25.7 µM (top of the series)) is 2.54% (inactive). For the same molecule, the figures for the max response in test [1] (setting [8]) and in test [1] (setting [9]) were -3.25% and -0.531%, respectively.
For `Cc1c(C(N)=O)cc([N+](=O)[O-])cc1[N+](=O)[O-]`, the activity change, negative = inhibition in test [1] (at 57.5 µM (top of the series)) was 9.82% (inactive). For the same molecule, the max response was 12.8% in test [1] (setting [8]) and 29.3% in test [1] (setting [9]).
As for `CC(C)(CO)[C@@H](O)C(=O)NCCCO`, the activity change, negative = inhibition in test [1] (at 57.5 µM (top of the series)) was 2.51% (inactive). Besides, the max response in test [1] (setting [8]) was determined as 21.8%; in test [1] (setting [9]), 22.3%.
On the same counts, the results for `CCCCC1=NC2(CCCC2)C(=O)N1Cc1ccc(-c2ccccc2-c2nn[nH]n2)cc1` are -6.83% (inactive), 15.4% and 9.2%.
On the same counts, the results for `CCCCOc1ccc(C(=O)CCN2CCCCC2)cc1` are -7.63% (inactive), 0.252% and 0.832%.
`C[C@@H](CN(C)C)CN1c2ccccc2Sc2ccccc21`: the activity change, negative = inhibition in test [1] (at 25.7 µM (top of the series)) was -1.55% (inactive). Further, the results for the max response in test [1] (setting [8]) and in test [1] (setting [9]) were -4.09% and -6.89%, respectively.

Values taken from PubChem BioAssay (NCATS).
